SW480 rerep: inducers of DNA re-replication in SW480 colon cancer cells | 1.8% of 340,000 active | AID 624297 | SW480 DNA re-replication, Hoechst DNA content imaging, 48 h | Potency, µM (series often up to 46.1 µM), usual class: activators; further: nearly all actives have a fitted effect of over 55% in size
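Compounds, transferred as 23 nL by pin tool, were incubated with cells for 48 hr; DNA content per nucleus was then quantified by Hoechst staining and fluorescence plate imaging.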
KB-3-1 cytotox: KB-3-1 parental cell cytotoxicity; 1.4% of 400,000 active; Potency, µM (titrated, usually from 46.1 µM), actives largely listed as cytotoxic; KB-3-1 viability, CellTiter-Glo ATP luminescence, 72 h; further: nearly all actives have a fitted effect of over 60% in size
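Cytotoxicity in the drug-sensitive parental line KB-3-1 was scored as loss of CellTiter-Glo luminescence following 72 h incubation with compound. Values come from curve fitting of normalized concentration-response data.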
KB-V1 cytotox: kills drug-selected multidrug resistant KB-V1 cells; 3.4% of 400,000 active; Potency, µM (highest dose often 46.1 µM), usual class: cytotoxic; AID 1347076; KB-V1 MDR cells viability, CellTiter-Glo, 72 h; further: nearly all actives have a fitted effect of over 60% in size
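Cytotoxicity toward P-gp-expressing KB-V1 cells was determined as loss of CellTiter-Glo luminescence after 72 h at 37 degrees C. Compounds were tested in quantitative HTS format across a concentration range, with curves fitted to normalized data.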
IL-1B inflam inh: inhibitors of inflammasome signaling (IL-1 beta secretion). THP-1 LPS/ATP IL-1B secretion, AlphaLISA, 16 h; hits give low values. activity change, % at 57.5 µM. 4.7% of 360,000 active. AID 743279; in the data active means activity change below about -50%; inconclusive means mostly about -30% to -49%
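Secreted IL-1B measured by AlphaLISA bead assay after 16 h compound exposure of THP-1 cells; compounds (final up to 57.5 uM) added 1 h before LPS (250 ng/mL) and ATP (1.25 mM) stimulation; lower signal means less secretion.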
MCF10A rereplic: inducers of DNA re-replication in MCF 10A breast cells | 2.9% of 350,000 active | MCF 10A DNA re-replication, Hoechst nuclear intensity, 48 h | Potency, µM (titrated, usually from 46.1 µM), hits mostly activators; further: nearly all actives have a fitted effect of over 50% in size
Numbers stand for hits; - = inactive; ? = inconclusive; . = no result given; [ ] = dose if it differs, or a comment. Sampled rows, rich in hits. Any-hit rate of the full collection: about 9.9%. Unless noted, the call rests on the fitted dose curve; in most records, active means well fitted curve in the direction sought with a large enough effect; inconclusive means small, poorly fitted or top-dose-only effect, or another doubt; inactive means no such curve, though single readings can be large; an effect the other way counts as inactive or inconclusive.

SMILES | SW480 rerep | KB-3-1 cytotox | KB-V1 cytotox | IL-1B inflam inh | MCF10A rereplic
O=c1oc2cc(O)ccc2cc1-c1nc2ccccc2o1 | . | - | - | - | .
Cc1ccc(NC(=O)NCC(c2ccccc2)N(C)C)cc1 (stereo not drawn) | - | - | - | - | -
CCOC(=O)c1cc(C(=O)Nc2ccc(C)c(F)c2)nn1C | - | - | - | - | -
Cc1ccc(NC(=O)/C=C/c2ccc3c(c2)OCO3)nc1 | . | 7.3µM | - | - | ?
CCCCOc1ccc(CC(=O)N(C)O)cc1 | . | ? | - | . | .
O=C(Cn1cc[n+](CC(=O)c2ccc(Cl)cc2Cl)c1)c1ccc(Cl)cc1Cl | - | ? | - | -82.2 | -
CCn1c(SCC(=O)N/N=C(/C)c2ccncc2)nc2ccccc21 | - | - | - | - | -
CNC(=O)C(=O)N/N=C/c1ccc(Br)cc1 | - | - | - | - | -
Oc1cc2c(cc1C(c1ccc(Cl)c(Cl)c1)N1CCCC1)OCO2 (stereo not drawn) | ? | - | - | -99 | ?
NC1=NC2(CCCCC2)N=C(Nc2ccc(Br)cc2)N1 | - | 23µM | - | -102 | -
Cc1cc(C)c(C(=O)C2OC(=O)C(C)(C)C(=O)C2(C)C)c(C)c1 (stereo not drawn) | - | - | - | - | -
CC(C)c1ccc(-n2cccc2/C=C2/C(=N)N3C=CSC3=NC2=O)cc1 | ? | ? | 20.6µM | - | 23.1µM
N=c1c(C(=O)NCc2ccc3c(c2)OCO3)cc2c(=O)n3ccccc3nc2n1CC1CCCO1 (stereo not drawn) | 23µM | ? | - | - | ?
CCC(C)Sc1ccc(-c2nc3ccc(C)cn3c2NC2CCCCC2)cc1 (stereo not drawn) | -[9.22 µM] | - | ? | - | ?
O=[N+]([O-])c1cc(/C=N/NC(=S)Nc2ccccc2Cl)ccc1Cl | - | 18µM | ? | -86 | ?
Cc1ccc(N(CC(=O)NC(C)C)C(=O)CCC(=O)Nc2nccs2)c(C)c1 | - | - | - | - | -
CCN(Cc1ccc(OC)c(F)c1)C(C)C(=O)Nc1ccc(S(=O)(=O)N2CCCC2)cc1 (stereo not drawn) | - | - | - | - | -
COc1ccc(C)cc1NC(=O)c1sc2ncn(CC(=O)N3CCCCC3)c(=O)c2c1C | - | - | - | - | -
C=CCn1cccc(/C=C/C(=O)c2ccc(C(C)(C)C)cc2)c1=S | ? | - | ? | -107 | 13µM
COc1ccc(-c2oc3ncnc(NCCCN(C)C)c3c2-c2ccc(OC)cc2)cc1 | ? | ? | - | -64 | -
O=C(Nc1ccccc1)C1C2/C=C\CCCCC21 (stereo not drawn) | - | - | - | -50.2 | -
O=C(Cc1cccs1)N1CCN=C1SCc1cccc(F)c1 | - | - | - | - | -
Cc1cc(C)cc(-n2c(C)cc(C(=S)N3CCOCC3)c2C)c1 | - | - | - | -54.1 | -
CCCCC[C@@H](C)N1C[C@H](COCc2ccccc2)Oc2cc(N3CCC[C@@H]3COC)ccc2S1(=O)=O | . | - | - | - | .
CCCN1C(=O)C(O)(C2CC(=O)CC(C)(C)O2)c2ccccc21 (stereo not drawn) | 16µM | ? | ? | - | ?
SMILES | SW480 rerep | KB-3-1 cytotox | KB-V1 cytotox | IL-1B inflam inh | MCF10A rereplic
CC(=O)c1ccc(NC(=O)C(C)N2CCN(C/C=C/c3ccccc3)CC2)cc1 (stereo not drawn) | - | - | ? | - | -
Cc1ccc(NC2SC(=O)N(Cc3cccc(C(=O)O)c3)C2=O)cc1 (stereo not drawn) | - | - | - | - | -
O=C1CC(c2ccc(Cl)cc2)Oc2ccc(Cl)cc21 (stereo not drawn) | ? | - | - | -87.2 | ?
O=C(N/C(=C\c1cccc([N+](=O)[O-])c1)C(=O)N1CCOCC1)c1cccc(Br)c1 | - | . | . | - | -
C[C@@H](C(=O)CC(=O)OC(C)(C)C)[C@@H](O)c1ccccc1 | - | - | - | - | -
COc1ccc(Cc2nnc(NC(=O)c3cccc([N+](=O)[O-])c3C)s2)cc1 | - | - | 21µM | - | -
NC(=O)c1sc2nc3c(c(-c4ccc(Cl)cc4)c2c1N)CCCC3 | ? | ? | 2.91µM | - | ?
Cc1nc2nc(-c3ccccc3)cn2nc1C | ? | - | 20.6µM | - | -
